Data as given in the supplement of paper PMC12340641.

biological target: IKZF1 (dCK*-IKZF1 fusion in HEK293FT) (UniProt Q13422); assay: inhibition of IKZF1 HTRF signal (DMSO = 0%, pomalidomide 10 uM = 100%); higher = lower IKZF1 protein level; conditions: compound concentration: 5 uM, overnight (~20 h)
How it was run: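 Compound was tested at 5 μM in single wells on HEK293FT cells (2000/well, 384-well) stably carrying an IKZF1 fusion, overnight at 37 °C. Total IKZF1 was measured in lysates with a commercial HTRF antibody kit as the background-subtracted 665/620 nm time-resolved FRET ratio. The reported figure is percent inhibition of IKZF1 signal, scaled per plate between vehicle and a reference degrader. The vehicle anchor was 0% and the degrader anchor 100%.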

Sequence of IKZF1 (dCK*-IKZF1 fusion in HEK293FT) (Q13422 whole entry, looked up, the tested form may be a part): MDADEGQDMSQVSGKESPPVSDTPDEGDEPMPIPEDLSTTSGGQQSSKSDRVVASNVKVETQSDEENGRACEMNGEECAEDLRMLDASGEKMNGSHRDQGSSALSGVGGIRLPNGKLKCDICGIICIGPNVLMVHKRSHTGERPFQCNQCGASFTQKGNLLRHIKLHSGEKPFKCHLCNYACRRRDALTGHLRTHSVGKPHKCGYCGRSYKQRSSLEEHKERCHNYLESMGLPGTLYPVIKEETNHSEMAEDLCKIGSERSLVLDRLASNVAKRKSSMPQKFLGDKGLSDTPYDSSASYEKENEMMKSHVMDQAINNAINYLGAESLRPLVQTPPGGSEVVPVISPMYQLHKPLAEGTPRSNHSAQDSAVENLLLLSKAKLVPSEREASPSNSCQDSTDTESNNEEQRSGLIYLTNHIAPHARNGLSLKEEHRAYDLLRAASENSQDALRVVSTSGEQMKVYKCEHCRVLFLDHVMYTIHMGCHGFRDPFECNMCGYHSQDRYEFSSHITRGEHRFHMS

Row | SMILES | inhibition of IKZF1 HTRF signal
1 | O=[N+]([O-])c1cc(O)c(O)c([N+](=O)[O-])c1 | -33.8%
2 | CCO[C@H]1O[C@@H]2O[C@@]3(C)CC[C@H]4[C@H](C)CC[C@@H]([C@H]1C)[C@@]24OO3 [Artemotil] | 21.4%
3 | CC[C@@H](C(N)=O)N1CCCC1=O | 17.7%
4 | O=C(CCCN1CCC(n2c(=O)[nH]c3ccccc32)CC1)c1ccc(F)cc1 [benperidol] | -18.1%
5 | Clc1ccc(N2CCN(Cc3c[nH]c4ncccc34)CC2)cc1 | -41.5%
6 | OC1=[C@]([C@]2=C(O)C(C(C=O)=C(O)C(O)=C3C(C)C)=C3C=C2C)C(C)=CC4=C1C(C=O)=C(O)C(O)=C4C(C)C [gossypol] | -16.2%
7 | Fc1ccc(C(OCCN2CCN(CCCc3ccccc3)CC2)c2ccc(F)cc2)cc1 [vanoxerine] | -25.6%

system: HEK293FT dCK*-only; assay: relative growth in counter assay (no AraC = 100%, AraC + DMSO = 0%); higher = more growth rescue independent of IKZF1; conditions: compound concentration: 5 uM; AraC concentration: 0.3 uM; overnight pretreatment + 4 days AraC
How it was run: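 For this counter assay, relative growth was normalised on each plate to two kinds of reference wells. HEK293FT cells expressing only an engineered kinase construct (300/well, 384-well) were treated with 5 μM compound 2 h after seeding, then after overnight at 37 °C with a nucleoside suicide substrate at 0.3 μM plus medium for 4 days. On day 5, Hoechst 33342-stained nuclei were counted by imaging, taking wells without suicide substrate as 100% and substrate plus vehicle as 0%.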

Row | SMILES | relative growth in counter assay
8 | COc1cc2cc(c1Cl)N(C)C(=O)C[C@H](OC(=O)C(C)C)[C@]1(C)O[C@H]1[C@H](C)[C@@H]1C[C@@](O)(NC(=O)O1)[C@H](OC)/C=C/C=C(\C)C2 [Ansamitocin P-3] | -34.3%
9 | COc1ccc(C[C@H]2NC[C@H](O)[C@H]2OC(C)=O)cc1 [anisomycin] | -34.7%
10 | Clc1ccccc1C(c1ccccc1)(c1ccccc1)n1cccn1 | 1.96%
11 | C[C@H]1CCC/C=C/C2C[C@H](O)C[C@H]2[C@H](O)/C=C/C(=O)O1 (some centres undefined) [brefeldin-a] | -32.6%
12 | N#Cc1nn(-c2c(Cl)cc(C(F)(F)F)cc2Cl)c(N)c1S(=O)C(F)(F)F (centres undefined) | 7.45%
13 | c1ccc2c(c1)sc1ccccc12 | -4.73%
14 | CCCCCCC[n+]1ccc(-c2cc[n+](CCCCCCC)cc2)cc1 | -12.3%
15 | O=[N+]([O-])c1ccc(Cl)c([N+](=O)[O-])c1 [2,4-dinitrochlorobenzene] | -34.1%
16 | Clc1ccc(C(OCCN2CCCCC2)c2ccccc2)cc1 (centres undefined) | -4.94%
17 | COC(=O)[C@@]12OC[C@]34[C@H]([C@@H](O)[C@@H]1O)[C@@]1(C)CC(=O)C(O)=C(C)[C@@H]1C[C@H]3OC(=O)[C@H](OC(=O)/C=C(\C)C(C)C)[C@@H]24 [Bruceantin] | -34.9%
18 | CC[C@@H](C(=O)O)C1CC[C@H](C)C([C@@H](C)[C@H](O)[C@H](C)C(=O)[C@H](CC)C2O[C@]3(C=C[C@@H](O)[C@]4(CC[C@@](C)(C5CC[C@](O)(CC)[C@H](C)O5)O4)O3)[C@H](C)C[C@@H]2C)O1 (some centres undefined) [Salinomycin (Procoxacin)] | -10.3%
19 | CCCCCCCCCCCCCCCC[n+]1ccccc1 | -34.4%
20 | C[C@]12CC[C@H](O)C[C@H]1CC[C@@H]1[C@@H]2CC[C@]2(C)[C@@H](C3=CC(=O)OC3)CC[C@]12O [digitoxigenin] | -34.6%
21 | O=C(CCCN1CCC2(CC1)C(=O)NCN2c1ccccc1)c1ccc(F)cc1 [spiperone] | -1.41%
22 | C(=C\c1ccccc1)/CN1CCN(CCOC(c2ccccc2)c2ccccc2)CC1 | -4.14%
23 | Cc1cc(O)c2c(=O)c3c(O)cc(O)c4c5c(O)cc(O)c6c(=O)c7c(O)cc(C)c8c1c2c(c34)c(c78)c65 [Hypericin] | -9.3%
24 | CC(C)C[C@H](NC(=O)[C@@H](O)[C@H](N)Cc1ccccc1)C(=O)NCCOCCOCCOCC(=O)O[C@H]1CC[C@H]2[C@@H]3CC[C@H]4CC(=O)CC[C@]4(C)[C@H]3CC[C@]12C.O=C(O)C(F)(F)F [PROTAC AR Degrader-4 (TFA)] | 12.3%
25 | CCCCCCCCCCC(=O)O[C@H]1CC[C@H]2[C@@H]3CCC4=CC(=O)CC[C@]4(C)[C@H]3CC[C@]12C [Testosterone (undecanoate)] | 4.31%
26 | COc1ccc2c(c1)/C(=C/c1cnc[nH]1)C(=O)N2 | -21.6%

Row | SMILES | relative growth in counter assay
27 | N#Cc1cn([C@@H]2O[C@H](CO)[C@@H](O)[C@H]2O)c2ncnc(N)c12 [toyocamycin] | -34.2%
28 | CC[C@@]1(O)C(=O)OCc2c1cc1n(c2=O)Cc2cc3ccccc3nc2-1 [camptothecin] | -34.5%
29 | Oc1c(I)cc(I)cc1I | 4.58%
30 | O=c1c2ccccc2[se]n1-c1ccccc1 | -8.59%
31 | Cc1cc(C(C#N)c2ccc(Cl)cc2)c(Cl)cc1NC(=O)c1cc(I)cc(I)c1O (centres undefined) | -3.81%
32 | O=c1n(Cl)c(=O)n(Cl)c(=O)n1Cl | -2.72%
33 | O=C1/C(=C/c2ccccc2)C[C@@]2(O)C3Cc4ccc(O)c5c4[C@@]2(CCN3CC2CC2)[C@H]1O5 | -34.5%
34 | C=C1[C@@H](C)[C@H]2[C@H](Cc3ccccc3)NC(=O)[C@]23OC(=O)/C=C/[C@H](O)CCC[C@@H](C)C/C=C/[C@H]3[C@@H]1O [Cytochalasin B] | -30.2%
35 | O=C1c2ccccc2C(=O)c2ccccc21 [anthraquinone] | 0.57%
36 | C[C@H]1O[C@@H](O[C@H]2[C@@H](O)C[C@H](O[C@H]3[C@@H](O)C[C@H](O[C@H]4CC[C@@]5(C)[C@H](CC[C@@H]6[C@@H]5C[C@@H](O)[C@]5(C)C(c7coc(O)c7)CC[C@]65O)C4)O[C@@H]3C)O[C@@H]2C)C[C@H](O)[C@@H]1O (some centres undefined) [Digoxin] | -34.1%
37 | O=[N+]([O-])/C=C/c1ccc2c(c1)OCO2 | -33.6%
38 | O=[N+]([O-])c1cc(O)c(O)c([N+](=O)[O-])c1 | 2.01%
39 | CCO[C@H]1O[C@@H]2O[C@@]3(C)CC[C@H]4[C@H](C)CC[C@@H]([C@H]1C)[C@@]24OO3 [Artemotil] | -27.3%
40 | CC[C@@H](C(N)=O)N1CCCC1=O | 2.24%
41 | O=C(CCCN1CCC(n2c(=O)[nH]c3ccccc32)CC1)c1ccc(F)cc1 [benperidol] | 4.87%
42 | Clc1ccc(N2CCN(Cc3c[nH]c4ncccc34)CC2)cc1 | 6.88%
43 | OC1=[C@]([C@]2=C(O)C(C(C=O)=C(O)C(O)=C3C(C)C)=C3C=C2C)C(C)=CC4=C1C(C=O)=C(O)C(O)=C4C(C)C [gossypol] | -34.8%
44 | Fc1ccc(C(OCCN2CCN(CCCc3ccccc3)CC2)c2ccc(F)cc2)cc1 [vanoxerine] | -32.4%
